Tau fibril FP: tau fibrillization inhibition (FP); 280,000 tested, 0.39% active; Potency, µM (titrated, usually from 57.7 µM), inactives show at the top dose activity, negative = inhibition, usual class: inhibitors; P10636; K18 P301L tau heparin fibrillization, Alexa594 FP, 6 h; note: potency is the fitted concentration of half-maximal effect; nearly all actives have a fitted effect of over 55% in size
Target sequence (P10636 561-689 P618L limits assumed): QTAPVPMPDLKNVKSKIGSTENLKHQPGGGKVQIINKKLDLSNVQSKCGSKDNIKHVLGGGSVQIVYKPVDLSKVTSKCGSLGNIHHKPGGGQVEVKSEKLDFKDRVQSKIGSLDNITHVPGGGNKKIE
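Quantitative HTS format: compounds meet 15 uM recombinant K18 P301L tau and Alexa 594-tau tracer in 100 mM sodium acetate pH 7; 20 uM heparin triggers fibrillization at 37 C over 6 hr; FP gives the signal.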
Tau ThT inhib: tau fibrillization inhibition (ThT binding); recombinant tau K18 P301L, heparin-induced fibrillization, ThT fluorescence; P10636; Potency, µM (highest dose often 57.4 µM), inactives show at the highest dose activity, negative = inhibition, hits mostly inhibitors; AID 1460; 270,000 tested, 2.1% active; note: potency is the fitted concentration of half-maximal effect; nearly all actives have a fitted effect of over 55% in size
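Heparin-induced (20 uM) aggregation of recombinant human K18 P301L tau, 15 uM unlabeled with 0.24 uM labeled, pH 7 acetate buffer, 6 hr at 37 C with compound. Fibrils quantified by 30 uM ThT fluorescence after 1 hr ambient incubation.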
Coupling enz: counter-screen for Giardia aldolase inhibitors: coupling enzyme system | coupling enzyme system counterscreen, AmpLite Red fluorescence | activity change, negative = inhibition, % at 58.2 µM, hits read low | 290,000 tested, 0.67% active; in the data active = activity change below about -30%
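Activity here indicates interference with the coupling reaction, not aldolase inhibition. Compounds at 57.5 uM final met coupling enzymes for 10 min at RT; substrate and AmpLite Red detection followed, with a 525/598 nm fluorescence read after 20 min.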
Tau fluor counter: counter-screen for tau fibril formation inhibitors. tau K18 P301L Alexa594 fluorescence, heparin fibrillization. Potency, µM (highest dose often 57.7 µM), for inactives: top-dose activity change, negative = decrease. 280,000 tested, 0.93% active; note: potency is the fitted concentration of half-maximal effect; nearly all actives have a fitted effect of over 55% in size
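Human tau K18 P301L (15 uM unlabeled, 0.24 uM Alexa 594-labeled) in 100 mM sodium acetate pH 7 with 20 uM heparin, 6 hr at 37 C. ThT 30 uM added, 1 hr ambient; Alexa 594 FP and total fluorescence read at 555/632 nm.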
Sfp PPTase inh: inhibitors of Bacillus subtilis Sfp phosphopantetheinyl transferase. Q9F4F7. Biochemical Sfp PPTase activity, qHTS. Potency, µM, for inactives: largest response in the series, negative = inhibition, hits mostly inhibitors. 310,000 tested, 3.5% active. AID 1490;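 note: the enzyme is Sfp with the accession as filed and its product quenches rhodamine fluorescence; potency is the fitted concentration of half-maximal effect; 0% = enzyme reaction without inhibitor and -100% = no enzyme wells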
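Fluorescence-quenching assay with 15 nM Sfp, 5 uM rhodamine-CoA and 12.5 uM BHQ-2-labelled ybbR peptide in pH 7.6 Hepes/MgCl2 buffer. Enzyme was pre-incubated with compound for 15 min at room temperature. Rate was taken from the 30-min fluorescence change (525/598 nm).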
* marks the source's active call; other numbers are inactive results; [ ] = another dose, or the depositor's remark. Rows were chosen to be rich in hits. Some 5.2% of all compounds tested hit in one or more screens of this group. Unless noted, calls come from the whole dose curve; as a rule, active = well fitted curve in the direction sought with a large enough effect; inconclusive = small, poorly fitted or top-dose-only effect, or another doubt; inactive = no such curve, though single readings can be large; an effect the other way counts as inactive or inconclusive. Unless noted, % is set by controls: 0 for no effect and ±100 for the full control effect.

What do the screens show for `C=CCn1c(-c2ccncc2)n[nH]c1=S`?
Tau fibril FP: 8.5%; Tau ThT inhib: -2.5%; Coupling enz: 5.0; Tau fluor counter: 9.0%; Sfp PPTase inh: -23.1%

What do the screens show for `CCOC(=O)c1ccc(NC(=O)CC2SC(=NC)N(C)C2=O)cc1` (stereo unspecified)?
Tau fibril FP: -1.3%; Tau ThT inhib: -12.7%; Coupling enz: -1.1; Tau fluor counter: -12.4%; Sfp PPTase inh: 1.5%

How did Cc1cc(C)cc(OCC(O)CN2CCC(CN3C(=O)c4cccc5cccc(c45)C3=O)CC2)c1 (stereo unspecified) do in these assays?
Tau fibril FP: 2.1%; Tau ThT inhib: -5.0%; Coupling enz: 0.2; Tau fluor counter: 1.7%; Sfp PPTase inh: -0.8%

How did COc1ccc(CNCCC(c2ccc3c(c2)OCO3)c2ccccc2OC)cc1 (stereo unspecified) do in these assays?
Tau fibril FP: -4.3%; Tau ThT inhib: -8.1%; Tau fluor counter: 0.4%

How did O=[N+]([O-])c1ccc(-c2cnc(SC(c3ccccc3)c3ccccc3)[nH]2)cc1 do in these assays?
Tau fibril FP: inconclusive; Tau ThT inhib: inconclusive; Coupling enz: 3.8; Tau fluor counter: 3.98µM*[quencher]; Sfp PPTase inh: 39.2%

What do the screens show for `CCOc1ccc(NC(=O)Cn2c(=O)n(Cc3ccco3)c(=O)c3ccc(C(=O)NC4CCCC4)cc32)cc1`?
Tau fibril FP: 15.8µM*; Tau ThT inhib: 2.4%; Tau fluor counter: inconclusive

How did COC(=O)CSc1nc2c(c(-c3ccc(C)o3)c1C#N)CCCC2 do in these assays?
Tau fibril FP: -3.7%; Tau ThT inhib: -22.5%; Coupling enz: 6.1; Tau fluor counter: -27.5%; Sfp PPTase inh: 50.1µM*

Results for CCCCN=C1NN=C(c2ccc3c(c2)OCCO3)CS1 ?
Tau fibril FP: 6.7%; Tau ThT inhib: inconclusive; Coupling enz: -3.6; Tau fluor counter: -14.2%; Sfp PPTase inh: 39.8µM*

Results for Fc1ccc(Nc2nc(SCc3cccc(Cl)c3)nc3ccccc23)cc1 ?
Tau fibril FP: 8.91µM*; Tau ThT inhib: 11.4%; Tau fluor counter: inconclusive

Results for Cc1cccc(N2CCN(C(=O)CN3C(=O)COc4ccc(S(=O)(=O)N5CCC(C)CC5)cc43)CC2C)c1 (stereo unspecified) ?
Tau fibril FP: 10.0%; Tau ThT inhib: -11.4%; Tau fluor counter: -9.4%

How did Cc1cc(C)cc(Nc2cc(C(=O)NCCCN(Cc3ccccc3)C(C)C)c3ccccc3n2)c1 do in these assays?
Tau fibril FP: inconclusive; Tau ThT inhib: -15.7%; Tau fluor counter: 2.82µM*[quencher]

What do the screens show for `CCOc1ccc(S(=O)(=O)N(C(=O)c2ccco2)c2cc3sc(=O)oc3c3ccccc23)cc1`?
Tau fibril FP: 28.2µM*; Tau ThT inhib: 14.1µM*; Coupling enz: -5.7; Tau fluor counter: -21.8%; Sfp PPTase inh: 5.62µM*

How did COc1ccc(CNc2ncncc2-c2ccc(C(=O)N(C)C)cc2)c(OC)c1 do in these assays?
Coupling enz: 0.8; Sfp PPTase inh: inconclusive

Results for N#Cc1c(NC(=S)NC(=O)c2ccccc2)sc2c1CCN(CCc1ccccc1)C2 ?
Tau fibril FP: -2.7%; Tau ThT inhib: inconclusive; Coupling enz: -2.1; Tau fluor counter: -18.2%; Sfp PPTase inh: 56.2µM*

How did O=C(NN1C(=O)CSC1=S)c1cccnc1 do in these assays?
Tau fibril FP: -3.6%; Coupling enz: -3.3; Tau fluor counter: -7.6%; Sfp PPTase inh: 56.2µM*

Results for Cc1cc(C)cc(NC(=O)C(=O)NCC(c2cccnc2)N2CCN(c3ccccc3)CC2)c1 (stereo unspecified) ?
Tau fibril FP: -1.3%; Tau ThT inhib: 7.1%; Tau fluor counter: -12.7%

Results for O=[N+]([O-])c1ccc(C2=NN(c3ccccc3)C(c3ccco3)C2)cc1 (stereo unspecified) ?
Tau fibril FP: 10.6%; Tau ThT inhib: 5.01µM*; Coupling enz: -7.9; Tau fluor counter: -24.2%; Sfp PPTase inh: -21.1%

How did COC(=O)c1ccccc1NC(=O)c1cc(-c2ccc(Cl)cc2)on1 do in these assays?
Tau fibril FP: -0.2%; Tau ThT inhib: -5.9%; Tau fluor counter: -10.9%

How did CCc1nc(SCC(=O)c2cc(C)ccc2C)n[nH]1 do in these assays?
Tau fibril FP: -5.0%; Tau ThT inhib: -14.7%; Coupling enz: -0.6; Tau fluor counter: -11.5%; Sfp PPTase inh: 56.2µM*

What do the screens show for `Cc1ccc(C)c(C(=O)CSc2n[nH]c(C(C)C)n2)c1`?
Tau fibril FP: -4.5%; Tau ThT inhib: -14.2%; Coupling enz: -1.0; Tau fluor counter: -13.4%; Sfp PPTase inh: -6.8%

What do the screens show for `COc1cc(C(=O)Oc2cccc(C(=S)N3CCOCC3)c2)cc(OC)c1OC`?
Coupling enz: -7.9; Sfp PPTase inh: inconclusive

What do the screens show for `CC1=C(C#N)c2nc(N)c(C#N)c(C)c2/C1=C\c1ccc(OCC(=O)O)c(Cl)c1`?
Tau fibril FP: inconclusive; Tau ThT inhib: 15.8µM*; Coupling enz: -12.4; Tau fluor counter: inconclusive; Sfp PPTase inh: inconclusive

How did Cc1cc2oc(C(=O)Nc3ccc(S(=O)(=O)N4CCC(C)CC4)cc3)cc(=O)c2cc1C do in these assays?
Tau fibril FP: -6.8%; Tau ThT inhib: 10.9%; Tau fluor counter: -0.3%

What do the screens show for `Cc1ccc2c(c1)cc1c(=O)n(CC(=O)NCc3ccco3)nc(C)n12`?
Tau fibril FP: -0.3%; Tau ThT inhib: 0.9%; Tau fluor counter: 2.9%

What do the screens show for `COc1ccccc1NC(=O)C(=O)NCC(c1ccc2c(c1)OCO2)N1CCOCC1` (stereo unspecified)?
Tau fibril FP: -1.9%; Tau ThT inhib: 9.6%; Tau fluor counter: -4.0%

Results for Cc1cc(S(=O)(=O)Nc2ccc(O)c(Sc3nc4ccccc4s3)c2)ccc1Cl ?
Tau fibril FP: inconclusive; Tau ThT inhib: inconclusive; Tau fluor counter: 10µM*[quencher]

Results for CN1CCN(c2ncc3c(n2)CCN(Cc2ccccc2Cl)C3)CC1 ?
Tau fibril FP: -2.4%; Tau ThT inhib: -3.7%; Tau fluor counter: -2.5%

How did COc1ccc(-n2c(-c3cnccn3)n[nH]c2=S)cc1 do in these assays?
Tau fibril FP: -6.1%; Tau ThT inhib: 2.0%; Coupling enz: -1.6; Tau fluor counter: 4.4%; Sfp PPTase inh: 50.1µM*

How did O=C1Nc2ccccc2/C1=N/N=C/c1ccc(-c2ccc([N+](=O)[O-])cc2)o1 do in these assays?
Tau fibril FP: 2.6%; Tau ThT inhib: 2.82µM*; Coupling enz: 0.2; Tau fluor counter: -28.0%; Sfp PPTase inh: 7.2%

Results for COc1cc(-c2noc(CSc3nc(-c4ccccc4)cc(=O)[nH]3)n2)cc(OC)c1OC ?
Tau fibril FP: -16.4%; Tau ThT inhib: -11.0%; Tau fluor counter: -15.0%

How did Cc1ccn2c(=O)cc(COc3ccc(NC(=O)COc4ccccc4)cc3)nc2c1 do in these assays?
Tau fibril FP: 2.2%; Tau ThT inhib: inconclusive; Tau fluor counter: 4.5%

How did CCC(C)Sc1oc(-c2ccco2)nc1S(=O)(=O)c1ccc(C)cc1 (stereo unspecified) do in these assays?
Tau fibril FP: 1.3%; Tau ThT inhib: inconclusive; Tau fluor counter: inconclusive

Results for c1csc(CNc2ncncc2-c2ccoc2)c1 ?
Coupling enz: 4.6; Sfp PPTase inh: 7.8%

How did Fc1ccc(N=c2ssnc2Cl)c(F)c1 do in these assays?
Tau fibril FP: inconclusive; Tau ThT inhib: 14.1µM*; Coupling enz: 1.5; Tau fluor counter: -15.2%; Sfp PPTase inh: 14.1µM*

Source: PubChem BioAssay (National Center for Advancing Translational Sciences (NCATS))
